VLA-4 inh: inhibition in a human VLA-4 binding assay; VLA-4 expressing cells, ligand binding flow cytometry; inhibition, % (about 7 µM as worked out from the volumes in the protocol); 0.2% of 330,000 active; P13612; AID 2557; in the data active = inhibition above about 50%
MEKK2 mut-MEK5: signal of MEK5 binding to mutant human MEKK2 PB1 domain; 0.35% of 290,000 active; percent response, % at 10 µM; bead flow cytometry, Alexa488-MEK5 binding to MEKK2 mutant; in the data active = percent response above about 24%, passing the limit was not always enough
MEKK3 PB1 HTS: raises or lowers MEK5 binding to the human MEKK3 PB1 domain; bead-based flow cytometry, Alexa488-MEK5 binding to MEKK3; actives lie on both sides; 0 = blocked by unlabeled MEK5, 100 = vehicle; binding response (% of control), % at 10 µM; 1.4% of 290,000 active;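 active = binding response more than 3 SD above or below the average of its plate-row segment, actives on both sides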;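 also: Alexa488 bead fluorescence after subtracting the streptavidin-only scavenger bead signal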
MEKK2 WT-MEK5: raises or lowers MEK5 binding to wildtype human MEKK2 PB1 domain. Q9Y2U5. bead flow cytometry, Alexa488-MEK5 binding to MEKK2 WT; actives lie on both sides. binding response (% of control), % at 10 µM. 1.1% of 290,000 active; in the data active = binding response below about 67% or above about 130%
MEKK2wt confirm: raises or lowers MEK5 binding to wildtype human MEKK2, retest; shares compounds with MEKK3 PB1 HTS; bead flow cytometry, Alexa488-MEK5 binding to MEKK2 WT; actives lie on both sides; binding response (% of control), % at 10 µM; 2.4% of 5,900 active; in the data active = binding response below about 16% or above about 210%; inactive = in between
MEKK2mut confirm: signal of MEK5 binding to mutant human MEKK2, retest; shares compounds with MEKK3 PB1 HTS; bead flow cytometry, Alexa488-MEK5 binding to MEKK2 mutant; percent response, % at 10 µM; 2% of 5,900 active; AID 1893; in the data active = percent response mostly above about 71%, no sharp cut-off; inactive = mostly below about 38%;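 also: higher means compound restores mutant binding toward wildtype level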
MEKK3-MEK5 inh: confirmation of inhibitors of MEK5 binding to human MEKK3; shares compounds with MEKK3 PB1 HTS; bead flow cytometry, Alexa488-MEK5 binding to MEKK3; active compounds read low; binding response (% of control), % at 10 µM; 1.8% of 5,900 active; AID 1894;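 active = binding response below 72% of control, or above a set upper limit, though filed actives all read lower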;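 also: 100% = DMSO only wells and 0% = binding blocked by excess unlabeled MEK5; lower values mean stronger disruption of MEK5 binding to MEKK3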
* hit, by the source's call; nt = not tested or not shown; [ ] = another dose, or the depositor's remark. Shown are actives, neighbours in structure and some others; about 2.2% of the full set was active somewhere.

SMILES	VLA-4 inh	MEKK2 mut-MEK5	MEKK3 PB1 HTS	MEKK2 WT-MEK5	MEKK2wt confirm	MEKK2mut confirm	MEKK3-MEK5 inh
CCc1ccccc1NC(=O)CSc1nnc(-c2cc(C)[nH]n2)n1N	4	1	97	104	nt	nt	nt
COc1ccc(OC)c(N2Cc3cc(C)c(C)cc3C2)c1	4	-27	8.0*[inhibitor]	10*[inhibitor]	91	-5	98
Cc1cccc(CSc2nnc(CCCCCNC(=O)OC(C)(C)C)o2)c1	-1	30	138*	118	109	6	105
O=C(N/N=C\C=C\c1ccco1)c1cc(-c2ccc3ccccc3c2)n[nH]1	4	0	132*	100	90	-9	99
Cc1[nH]c2ccccc2c1/C=N/Nc1nc2ccccc2[nH]1	3	19	105	140*	147	27	102
COc1ccc(C(N)CCc2ccco2)cc1 (centres undefined)	17	27*	113	132	119	15	98
[O-]/C(=C(\C(=S)NCc1ccccc1)[n+]1ccccc1)c1ccc(Cl)s1	-7	-3	74*[inhibitor]	81	102	-3	102
N#Cc1sc2nc(C3CC3)cc(-c3ccccc3)c2c1N	-13	0	131*	100	104	2	103
CN(Cc1ccc(OCC(O)CN2CCCCC2)cc1)Cc1ccnc2ccccc12 (centres undefined)	nt	37	106	148*	127	30	106
Cc1csc(SCC(=O)NCCc2ccc(Cl)cc2Cl)n1	6	-1	69*[inhibitor]	95	100	2	101
COc1ccc(C2c3[nH]c4ccccc4c3CCN2Cc2cccn2-c2ncccn2)cc1C (centres undefined)	-1	2	117	127	nt	nt	nt
Cc1ccc(NC(=O)c2cc(N3C(=O)CCC3=O)ccc2N2CCOCC2)cc1	9	-13	85	77	nt	nt	nt
COc1ccc(C(=O)CN2C(=O)NC3(CCCCC3)C2=O)cc1OC	14	7	146*	125	102	7	106
O=C(Nc1cccc(S(=O)(=O)N2CCOCC2)c1)[C@@H]1CCCN1S(=O)(=O)c1ccc(Cl)cc1	15	1	153*	111	109	15	107
Cc1ccc(C(=O)CCC(=O)Nc2ccccc2C)c(C)c1	10	10	103	109	nt	nt	nt
COC(=O)Cc1[nH]n(-c2nc3ccccc3s2)c(=O)c1C(C)=O	2	7	109	102	nt	nt	nt
c1ccc(COc2ccccc2CNc2nn[nH]n2)cc1	9	-9	67*[inhibitor]	72	103	-1	103
COCCN(C(=O)Nc1ccc(OC)cc1OC)C1CCN(C(C)C)CC1	-2	-8	81*[inhibitor]	91	99	-4	95
Cc1ccc(NC(=O)C(NC2CCCC2)c2ccccc2)cc1Cl (centres undefined)	20	37	105	142*	115	9	102
O=C1C=CC(=O)N1CCCCCCN1C(=O)C=CC1=O	8	62*	106	101	104	-2	101
Cc1c(C)n(CC(O)CN2CCCCCC2)c2ccccc12 (centres undefined)	-1	1	105	110	nt	nt	nt
Clc1ccccc1/C=C/C=N/Nc1nc(N2CCOCC2)nc(N2CCOCC2)n1	-3	1	104	100	nt	nt	nt
O=C(CCc1nnc2ccc(N3CCC4(CC3)OCCO4)nn12)Nc1ccc(F)cc1	11	3	101	99	nt	nt	nt
Cc1nn(C)c(C)c1S(=O)(=O)N(CC(=O)NCCCN1CC(C)CC(C)C1)c1ccc(C(C)C)cc1 (centres undefined)	13	-5	103	104	nt	nt	nt
Cc1cc(=O)n2[nH]c(SCc3ccccc3Cl)nc2n1	-7	7	109	110	nt	nt	nt

High-throughput results (PubChem)
